Tgondii IFNg: inhibitors of Toxoplasma gondii growth with IFN-gamma; 3.8% of 69,000 active; activity change, negative = inhibition, % (test concentration not listed); AID 1259416; Toxoplasma gondii growth in IFN-gamma-treated host cells; hits give low values; in the data active means activity change below about -70%, passing the limit was not always enough;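 further: host cells are HeLa cells infected with Toxoplasma gondii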
* marks the source's active call; other numbers are inactive results; ! = repeats disagree. Many of the other results were omitted from the sample, so hits are more common in it than they were.

SMILES	Tgondii IFNg
CC(NC(=O)c1cc(COc2ccc(F)cc2)on1)c1ccc2c(c1)OCCO2 (centres undefined)	-22
COc1ccc(CC(=O)N2CCc3nc(CNC(=O)C4CCC4)n(C)c3C2)cc1	37
N#Cc1ccc(-c2ccc3c(c2)[C@@H]2[C@@H](CCN2C(=O)C2CCCCC2)[C@H](CO)N3)cc1	-63
COc1cccc2c(=O)c(C(=O)NCc3cccnc3)c[nH]c12	-8
COc1ccc2c(c1)C(=O)N[C@@]1(CC2)CN(C(=O)c2snnc2C)C[C@@H]1C(=O)N(C)C	98
CCOC(=O)c1nc(N2CCN(C3CCCCC3)CC2)c2ccccc2n1	4
CCN1CC(Cn2ccnc2-c2ccncc2)CC1=O (centres undefined)	-2
Cc1cccc(OCCCN(C)C(=O)CN)c1C	13
OC(CN1CCSCC1)c1c(F)cccc1Cl (centres undefined)	70
CCc1ccccc1NC(=O)C(=O)NCCc1csc(-c2cccc(F)c2)n1	-50
CCOc1ccc2nc(SCC(=O)c3ccc4c(c3)OCCO4)c(C#N)cc2c1	-50
c1ccc(CN2CCCC3(COCCN(c4cccnc4)C3)C2)nc1 (centres undefined)	-31
C[C@@H]1CCCCO[C@@H](CN(C)C(=O)C2CCCCC2)[C@@H](C)CN([C@@H](C)CO)C(=O)c2cc(NS(=O)(=O)c3ccccc3)ccc2O1	88
CC1(C)Oc2ccc3ccc(=O)oc3c2C(N2CCCCC2)C1O (centres undefined)	-8
CN(C)CCNC(=O)c1cc2cc(S(=O)(=O)N(C)C)ccc2n1Cc1ccncc1	40
Cc1cc(C)n(-c2nnc(SCC(=O)Nc3ccccc3)c3ccccc23)n1	3
CN1C[C@H](C(=O)N[C@]2(C)O[C@@]3(O)[C@@H]4CCCN4C(=O)[C@H](Cc4ccccc4)N3C2=O)C[C@@H]2c3cccc4[nH]cc(c34)C[C@H]21	4
Cc1ccc(CN2CCC3(CC2)c2ncc(-c4ccccc4)n2CCN3C)o1	-50
O=C(O)c1cc(Cl)nc(OCC(F)(F)F)c1	-62
N#CCCn1nc(-c2cccnc2)oc1=O	52
CCOCC12CCCOC1CCN(S(=O)(=O)C1CC1)C2 (centres undefined)	11
COCCN1CCO[C@@H]2CN(Cc3cnn(C)c3)C[C@@H]21	0
CC(C)(C)C1CCC(CC2C(=O)C(=O)c3ccccc3C2=O)CC1 (centres undefined)	-86*
COc1ccc2c(c1)c(C1=C(c3c[nH]c4ccccc34)C(=O)NC1=O)cn2CCCN(C)C	-52
CC(C)N1CCNC(=O)C1CC(=O)N(C)Cc1nc2ccccc2[nH]1 (centres undefined)	-1
SMILES	Tgondii IFNg
Cc1ccc(Cl)c(NC(=O)c2cccc(CN3CCCC(O)C3)c2)c1 (centres undefined)	9
COc1ccc(CN2CC3(COC(C(=O)N4CCCC4)C3)c3ccccc32)cc1 (centres undefined)	-79*
CC(c1ccon1)N(C)CC(=O)Nc1nc2ccccc2[nH]1 (centres undefined)	19
COc1ccccc1CNc1nc(-c2nnc(-c3cccc(Cl)c3)o2)nc2ccccc12	-62
CN(C)CCNC(=O)C1CN(Cc2nccs2)Cc2ccnn2C1 (centres undefined)	-6
Cc1cnc(C(=O)N2CC3(CCNCC3)CC2C(=O)O)cn1 (centres undefined)	-1
Cc1cccc(-c2nnc(-c3nc(NCc4ccccc4C)c4ccccc4n3)o2)c1	-91*
COCC1(C(=O)Nc2cccc(NC(=O)c3ccccc3OC)c2)CCC1	-2
CCCCCC(=O)O[C@]1(C(C)=O)CC[C@H]2[C@@H]3CCC4=CC(=O)CC[C@]4(C)[C@H]3CC[C@@]21C	-57
c1ccc(CCNc2nnns2)cc1	-97*
O=C(Nc1ccc(S(=O)(=O)c2ccc(NC(=O)C(F)(F)F)cc2)cc1)C(F)(F)F	-29
COc1cc(C(=O)Nc2ccc(N3CCCCC3)c(C(F)(F)F)c2)nc(OC)n1	-82*
Cc1cccc(-c2cc3nc(C)cc(=O)n3[nH]2)c1	-21
COc1cc(-c2cccc(-n3cccn3)c2)ccc1NC(C)=O	77
CCN(CC)c1ncnc2c1cnn2CC(=O)NCc1cccc(OC)c1	84
CCOC(=O)N1CCC(N2CCC3(CCNC(=O)CC3)CC2)CC1	-1
CCOc1ccc2nc(SCC(=O)c3ccc(F)cc3)sc2c1	-79*
OC1=C(O)c2nc3cc(C(F)(F)F)ccc3nc21	27
COc1ccc(C(=O)N2CCC(C)(C(=O)NCc3ccc(F)cc3F)CC2)cc1	-1
C(=N\NC1=NCCN1)/c1c2ccccc2c(/C=N/NC2=NCCN2)c2ccccc12	-75*
COc1ccccc1-c1cc(NC(=O)c2nnn(-c3ccc(Cl)cc3)c2C)n(C)n1	-78*
Cc1ccc(S(=O)(=O)Nc2ccc3c(c2)CCC(=O)N3CC(C)C)cc1	31
COCCN(C)CC(=O)N1CCn2c(C(N)=O)cnc2C1	4
Cc1ccc2c(c1)c(C(=O)N1CCC(O)(CN(C)C)C1)nn2C (centres undefined)	-2
O=C(NCc1ccc(N2CCCCC2)cc1)c1cn2c(n1)CSCC2	119
SMILES	Tgondii IFNg
C[C@H]1[C@H](C)CC[C@]2(C(=O)O)CC[C@]3(C)C(=CC[C@@H]4[C@@]5(C)CC[C@H](O)C(C)(C)[C@@H]5CC[C@]43C)[C@H]12	-79*
COc1cccc(-n2cc(CN(C)Cc3cc(F)ccc3F)cn2)c1	11
O=C(Nc1cccc(Cn2cncn2)c1)c1cc(-c2ccccn2)nc2ccccc12	-29
O=C(CCCn1cnnn1)Nc1cnc2n1CCCC2	15
O=C(Cn1ncc2c(N3CCN(c4ccccn4)CC3)ncnc21)Nc1ccc(Cl)cn1	-83*
CCCCc1ncc(CN(C)Cc2cccc3ncccc23)[nH]1	-3
O=C(c1ccc(F)c(F)c1)N1CCN(c2nc3c(c(=O)[nH]2)CCCC3)CC1	-3
C=CCC1(CC=C)CCCN1C(=O)C(=O)c1ccccc1	4
Cc1cc(Nc2nc(N[C@@H](C)c3ccc(F)cc3)c(C#N)cc2F)n[nH]1	-75*
CCOC(=O)N1CCC(NC(=O)c2oc3ccc4c(c3c2C)C(O)CC2(CCCCC2)O4)CC1 (centres undefined)	-95*
C=CCOCC1CN(C)Cc2nnn(C)c21 (centres undefined)	-4
COc1cccc(Nc2nc(-c3nnc(-c4ccc(C)cc4)o3)nc3ccccc23)c1	95
Cc1ccc(C2c3[nH]c4ccccc4c3CCN2C(=O)c2cccnc2)cc1 (centres undefined)	68
CC(C)NC(=O)[C@H]1CCS(=O)(=O)[C@H]2CN(C(=O)Nc3ccccc3)C[C@@H]12	-19
Cc1noc(-c2cc(=O)n(CC(=O)Nc3cc(F)ccc3C)c3ccccc23)n1	0
Fc1ccc(Cn2ncc3c2CN(c2ccc4ccccc4n2)C3)cc1	-15
CCOc1ccc(C(=O)Nc2ccc(N3CCN(C(C)=O)CC3)cc2)cc1[N+](=O)[O-]	-13
COc1ccccc1C(=O)NCCc1csc(-c2ccc(F)cc2)n1	-93*
Cc1cc(F)ccc1NC(=O)c1c(O)c2cccnc2n(-c2cccc(F)c2)c1=O	-91*
CNC(=O)[C@@H]1CC2CN(S(=O)(=O)c3ccccc3)CC2N1C(C)=O (some centres undefined)	31
O=C(O)CCCN1CCC(O[C@@H](c2ccc(Cl)cc2)c2ccccn2)CC1	34
CC(=O)Nc1cccc(-c2ccccc2OC(C)C)c1	-3
CC1(C(=O)NCc2ccc(F)cc2F)CCN(C(=O)c2ccccc2)CC1	30
O=C(CC1COCCN1)NCCSc1ccccn1 (centres undefined)	27
NC(=O)C1(N2CCCCC2)CCN(c2ncc(S(=O)(=O)c3ccccc3)c(N)n2)CC1	69
Cc1cc(C)c(NC(=O)CN2C(=O)CCc3cc(S(=O)(=O)N4CCC(C)CC4)ccc32)c(C)c1	-31

Assay outcomes (PubChem)
